# Reference: ChEMBL document CHEMBL3988442, “University of Dundee, Small-Polar-MMV Screening Library” (2021)
# For some assays here: Potency and affinity values are given separately.
# How the values were obtained:
# Design in all cases: scale not given: direction of the effect not stated beside the values
# [1] = biological target: Protein translocase subunit SecA (Escherichia coli (strain K12)) (UniProt P10408); assay: Assay to Identify E. coli SecA ATPase Inhibitors; assay type: functional; settings: 30 µM
# [2] = biological target: T1, Ubiquitin-activating enzyme e1, putative (Leishmania donovani (strain BPK282A1)) (UniProt E9BSI1); assay: Leishmania donovani Ubiquitin Activating Enzyme (LdE1); assay type: functional; settings: 30 µM
# T1 sequence (whole entry): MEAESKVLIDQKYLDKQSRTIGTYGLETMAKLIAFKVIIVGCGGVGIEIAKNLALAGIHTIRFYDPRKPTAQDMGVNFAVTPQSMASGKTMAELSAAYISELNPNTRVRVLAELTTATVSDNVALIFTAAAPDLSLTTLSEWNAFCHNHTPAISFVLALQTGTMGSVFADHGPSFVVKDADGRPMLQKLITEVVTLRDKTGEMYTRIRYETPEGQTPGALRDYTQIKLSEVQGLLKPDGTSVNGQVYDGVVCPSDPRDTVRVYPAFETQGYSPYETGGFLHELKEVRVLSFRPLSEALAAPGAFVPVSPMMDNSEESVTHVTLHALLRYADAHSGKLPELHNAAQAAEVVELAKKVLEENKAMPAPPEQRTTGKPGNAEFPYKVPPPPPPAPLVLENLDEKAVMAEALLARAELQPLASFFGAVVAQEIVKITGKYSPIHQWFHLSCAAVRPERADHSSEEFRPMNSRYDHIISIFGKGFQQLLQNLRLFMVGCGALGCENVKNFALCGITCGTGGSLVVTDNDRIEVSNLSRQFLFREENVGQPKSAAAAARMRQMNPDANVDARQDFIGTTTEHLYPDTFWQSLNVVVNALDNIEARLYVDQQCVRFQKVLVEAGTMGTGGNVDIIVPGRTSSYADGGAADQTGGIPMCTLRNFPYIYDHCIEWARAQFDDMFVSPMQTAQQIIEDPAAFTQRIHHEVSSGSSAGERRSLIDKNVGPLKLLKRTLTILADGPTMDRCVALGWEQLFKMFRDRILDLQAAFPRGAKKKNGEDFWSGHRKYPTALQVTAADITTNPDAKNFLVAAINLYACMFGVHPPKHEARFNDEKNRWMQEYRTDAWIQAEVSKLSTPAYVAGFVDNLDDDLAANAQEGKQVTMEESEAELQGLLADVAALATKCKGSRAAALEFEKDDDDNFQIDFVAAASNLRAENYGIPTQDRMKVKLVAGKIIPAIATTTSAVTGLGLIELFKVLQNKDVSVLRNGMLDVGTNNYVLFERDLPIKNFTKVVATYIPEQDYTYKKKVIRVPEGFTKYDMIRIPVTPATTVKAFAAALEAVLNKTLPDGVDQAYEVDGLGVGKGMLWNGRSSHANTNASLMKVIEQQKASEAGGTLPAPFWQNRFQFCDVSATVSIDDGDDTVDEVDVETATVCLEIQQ
# [3] = biological target: AMP-activated protein kinase, AMPK (Homo sapiens) (UniProt P54646+O43741+P54619+Q9UGJ0+Q9Y478+Q13131+Q9UGI9); assay: AMP-dependent Kinase enzyme assay. An in vitro enzyme assay that detects ADP turnover that is directly proportional to AMPK activity. This uses naive AMPK that is activated during the assay with MK-8722; assay type: functional; settings: 30 µM
# [4] = biological target: Sialic acid-binding Ig-like lectin 9 (Homo sapiens) (UniProt Q9Y336); assay: Hs-Siglec9 ALPHAscreen SOP 20170721; settings: 10 µM
# Trypanosoma cruzi = assay: Trypanosoma cruzi phosphomannomutase and mannose-1-phosphate guanylyltransferase assay; assay type: functional; settings: 10 µM
# [5] = biological target: T2, Arginase-2, mitochondrial (Homo sapiens) (UniProt P78540); assay: in vitro enzyme assay to detect the production of urea directly proportional to the activity of Arginase II; assay type: functional; settings: 33.3 µM; note: in the data most compounds retested in dose-response had high values
# T2 sequence (whole entry): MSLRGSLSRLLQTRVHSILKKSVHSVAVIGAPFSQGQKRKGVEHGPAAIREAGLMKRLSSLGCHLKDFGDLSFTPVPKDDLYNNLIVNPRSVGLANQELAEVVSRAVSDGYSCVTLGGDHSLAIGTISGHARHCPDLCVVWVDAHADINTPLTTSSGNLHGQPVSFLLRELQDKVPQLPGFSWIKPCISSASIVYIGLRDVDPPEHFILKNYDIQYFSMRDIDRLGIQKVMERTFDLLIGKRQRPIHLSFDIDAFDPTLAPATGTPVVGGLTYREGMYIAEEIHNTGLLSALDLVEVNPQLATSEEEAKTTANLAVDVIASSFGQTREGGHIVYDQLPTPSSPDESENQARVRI
# [6] = biological target: T3, Proteasome subunit beta (Trypanosoma cruzi) (UniProt O96673); assay: Trypanosoma cruzi proteasome chymotrypsin-like activity (TcProtChymo) assay.; note: in the data most compounds retested in dose-response had high values; assay type: functional; settings: 9.37 µM
# T3 sequence (whole entry): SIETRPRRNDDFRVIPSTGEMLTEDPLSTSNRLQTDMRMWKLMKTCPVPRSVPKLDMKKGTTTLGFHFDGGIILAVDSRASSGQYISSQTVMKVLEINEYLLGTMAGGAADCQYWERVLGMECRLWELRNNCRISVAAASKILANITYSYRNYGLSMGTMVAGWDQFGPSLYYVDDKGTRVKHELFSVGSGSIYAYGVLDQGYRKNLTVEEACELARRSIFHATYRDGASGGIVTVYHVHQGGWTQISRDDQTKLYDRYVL
# Homo sapiens = species: Homo sapiens; assay: To identify inhibition of the IFN signalling (Jak-Stat) pathway via expression of an eGFP reporter gene under the control of an IFN-stimulated response element (ISRE) containing MxA promoter.; assay type: functional; settings: 30 µM
# [7] = biological target: T4, Tyrosyl-tRNA synthetase, putative (Trypanosoma cruzi (strain CL Brener)) (UniProt Q4DSP6); assay: Trypanosoma cruzi tyrosyl tRNA synthetase (TcYRS) _High Tyrosine SOP; assay type: functional; settings: 30 µM; note: in the data most compounds retested in dose-response had high values
# T4 sequence (whole entry): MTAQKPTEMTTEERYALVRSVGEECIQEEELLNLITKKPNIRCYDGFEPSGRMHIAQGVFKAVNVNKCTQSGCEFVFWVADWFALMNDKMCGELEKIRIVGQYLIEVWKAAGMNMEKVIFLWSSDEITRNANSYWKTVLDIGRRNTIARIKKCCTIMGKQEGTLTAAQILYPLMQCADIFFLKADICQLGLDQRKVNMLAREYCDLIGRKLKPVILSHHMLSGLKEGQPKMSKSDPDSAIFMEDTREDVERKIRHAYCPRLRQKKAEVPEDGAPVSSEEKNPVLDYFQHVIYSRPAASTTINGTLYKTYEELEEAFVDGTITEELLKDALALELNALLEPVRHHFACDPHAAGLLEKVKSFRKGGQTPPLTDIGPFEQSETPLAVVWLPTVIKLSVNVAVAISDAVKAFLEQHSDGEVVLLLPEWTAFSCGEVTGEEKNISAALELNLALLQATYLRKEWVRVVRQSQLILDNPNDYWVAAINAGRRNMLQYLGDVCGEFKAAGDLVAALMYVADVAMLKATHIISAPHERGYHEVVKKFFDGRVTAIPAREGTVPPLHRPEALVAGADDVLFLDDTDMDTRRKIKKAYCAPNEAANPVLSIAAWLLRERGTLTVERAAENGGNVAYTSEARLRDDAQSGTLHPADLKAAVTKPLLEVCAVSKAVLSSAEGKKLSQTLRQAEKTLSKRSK
# [8] = biological target: T4, Tyrosyl-tRNA synthetase, putative (Trypanosoma cruzi (strain CL Brener)); assay: Trypanosoma cruzi tyrosyl tRNA synthetase (TcYRS) SOP; assay type: functional; settings: 30 µM
# [9] = biological target: Chromo domain-containing protein 1 (Saccharomyces cerevisiae (strain ATCC 204508 / S288c) (Baker's yeast)) (UniProt P32657); assay: ScCHD-1 Enzyme Inhibition Assay; assay type: functional; settings: 30 µM; note: in the data most compounds retested in dose-response had high values
# Chain of Chromo domain-containing protein 1 (Saccharomyces cerevisiae (strain ATCC 204508 / S288c) (Baker's yeast)) (P32657 whole entry, the tested form may be a part): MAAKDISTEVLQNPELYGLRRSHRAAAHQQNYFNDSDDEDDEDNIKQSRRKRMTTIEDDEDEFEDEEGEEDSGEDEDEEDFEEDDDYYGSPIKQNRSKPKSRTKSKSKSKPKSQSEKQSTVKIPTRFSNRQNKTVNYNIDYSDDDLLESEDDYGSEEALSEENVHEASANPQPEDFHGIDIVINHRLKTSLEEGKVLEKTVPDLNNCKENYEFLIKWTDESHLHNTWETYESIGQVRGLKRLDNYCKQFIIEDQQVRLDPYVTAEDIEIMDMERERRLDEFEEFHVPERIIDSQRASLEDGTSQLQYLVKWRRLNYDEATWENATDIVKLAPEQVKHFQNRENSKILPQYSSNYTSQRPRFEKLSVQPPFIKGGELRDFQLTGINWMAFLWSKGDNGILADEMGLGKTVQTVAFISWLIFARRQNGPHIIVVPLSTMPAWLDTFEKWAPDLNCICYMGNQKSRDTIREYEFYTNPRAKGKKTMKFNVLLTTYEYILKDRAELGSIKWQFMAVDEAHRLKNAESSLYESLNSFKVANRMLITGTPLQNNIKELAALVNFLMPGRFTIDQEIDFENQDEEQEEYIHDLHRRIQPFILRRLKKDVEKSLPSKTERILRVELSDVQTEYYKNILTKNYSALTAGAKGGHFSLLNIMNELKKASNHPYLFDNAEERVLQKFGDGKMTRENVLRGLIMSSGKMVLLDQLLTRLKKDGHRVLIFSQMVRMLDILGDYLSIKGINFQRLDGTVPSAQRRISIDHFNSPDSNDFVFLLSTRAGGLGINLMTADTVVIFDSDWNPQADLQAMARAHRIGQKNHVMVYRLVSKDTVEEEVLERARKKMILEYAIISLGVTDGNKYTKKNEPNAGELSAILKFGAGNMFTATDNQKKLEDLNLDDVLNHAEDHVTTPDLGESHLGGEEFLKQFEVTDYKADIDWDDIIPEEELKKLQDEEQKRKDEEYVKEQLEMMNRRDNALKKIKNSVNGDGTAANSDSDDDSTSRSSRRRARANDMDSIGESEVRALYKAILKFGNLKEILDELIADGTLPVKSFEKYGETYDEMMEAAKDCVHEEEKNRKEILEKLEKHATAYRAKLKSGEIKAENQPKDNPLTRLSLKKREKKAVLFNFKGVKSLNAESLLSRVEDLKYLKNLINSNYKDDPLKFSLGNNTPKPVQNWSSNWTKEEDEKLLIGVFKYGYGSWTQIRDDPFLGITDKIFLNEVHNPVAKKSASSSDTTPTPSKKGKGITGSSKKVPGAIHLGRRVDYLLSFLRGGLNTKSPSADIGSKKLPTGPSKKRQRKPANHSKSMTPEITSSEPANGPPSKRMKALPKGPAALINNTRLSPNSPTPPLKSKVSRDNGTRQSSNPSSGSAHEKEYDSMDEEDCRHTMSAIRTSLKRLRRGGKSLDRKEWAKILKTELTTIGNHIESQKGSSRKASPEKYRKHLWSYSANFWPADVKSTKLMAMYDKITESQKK
# Chain of Sialic acid-binding Ig-like lectin 9 (Homo sapiens) (Q9Y336 whole entry): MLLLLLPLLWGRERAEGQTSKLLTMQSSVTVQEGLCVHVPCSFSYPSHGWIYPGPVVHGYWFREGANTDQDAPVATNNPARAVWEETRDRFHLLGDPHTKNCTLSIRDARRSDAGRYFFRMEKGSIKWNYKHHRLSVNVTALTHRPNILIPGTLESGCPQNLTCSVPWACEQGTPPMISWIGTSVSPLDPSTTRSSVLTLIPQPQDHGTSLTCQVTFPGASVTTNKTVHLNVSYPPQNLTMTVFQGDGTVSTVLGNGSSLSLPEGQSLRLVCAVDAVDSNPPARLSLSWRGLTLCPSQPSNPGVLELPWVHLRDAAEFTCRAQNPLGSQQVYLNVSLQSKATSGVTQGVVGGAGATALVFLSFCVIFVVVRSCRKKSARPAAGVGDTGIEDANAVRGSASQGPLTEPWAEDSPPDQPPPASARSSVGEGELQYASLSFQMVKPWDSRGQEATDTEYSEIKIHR
# Chain of Protein translocase subunit SecA (Escherichia coli (strain K12)) (P10408 whole entry): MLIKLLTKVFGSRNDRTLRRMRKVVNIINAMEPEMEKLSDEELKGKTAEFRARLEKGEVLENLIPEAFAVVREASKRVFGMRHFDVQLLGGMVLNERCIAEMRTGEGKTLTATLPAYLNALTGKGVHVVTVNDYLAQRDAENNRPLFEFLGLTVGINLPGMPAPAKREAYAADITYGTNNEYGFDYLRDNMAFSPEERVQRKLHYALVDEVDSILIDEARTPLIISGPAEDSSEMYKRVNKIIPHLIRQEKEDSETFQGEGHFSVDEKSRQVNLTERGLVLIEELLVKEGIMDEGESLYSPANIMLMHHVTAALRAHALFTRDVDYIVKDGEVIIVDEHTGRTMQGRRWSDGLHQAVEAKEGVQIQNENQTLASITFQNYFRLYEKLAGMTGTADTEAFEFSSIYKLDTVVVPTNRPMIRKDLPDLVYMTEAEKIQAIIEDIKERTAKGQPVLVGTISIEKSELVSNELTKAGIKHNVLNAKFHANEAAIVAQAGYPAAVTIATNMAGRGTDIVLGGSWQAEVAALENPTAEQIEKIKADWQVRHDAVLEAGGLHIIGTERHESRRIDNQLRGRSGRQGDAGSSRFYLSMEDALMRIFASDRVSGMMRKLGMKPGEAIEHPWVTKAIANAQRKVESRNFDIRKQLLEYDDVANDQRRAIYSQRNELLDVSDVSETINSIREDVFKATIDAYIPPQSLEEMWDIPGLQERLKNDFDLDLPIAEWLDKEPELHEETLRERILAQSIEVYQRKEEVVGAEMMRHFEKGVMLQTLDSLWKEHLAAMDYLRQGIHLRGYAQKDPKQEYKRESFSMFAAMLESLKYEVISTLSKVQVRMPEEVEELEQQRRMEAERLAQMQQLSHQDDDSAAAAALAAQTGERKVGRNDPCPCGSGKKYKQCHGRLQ
Compound,Percent Effect [1],Percent Effect [2],Percent Effect [3],Percent Effect [4],Percent Effect (Trypanosoma cruzi),Percent Effect [5],Percent Effect [6],Percent Effect (Homo sapiens),Percent Effect [7],Percent Effect [8],Percent Effect [9]
O=C(c1cccc(F)c1)N1CCOC(c2nc(-c3ncccn3)no2)C1 (stereo not given),-7.06%,5.33%,0.687%,-2.48%,-4.53%,-0.699%,3.44%,17.9%,3.19%,6.41%,-2.27%
CCc1nccn1C1CCCN(C(=O)c2cc3nc(C)ccc3o2)C1 (stereo not given),-7.55%,8.11%,-3.48%,4.87%,-6.7%,-4.81%,4.87%,32.4%,3.45%,3.7%,0.188%
Cn1ccc(C(=O)N2CCC(Cc3cccc4cccnc34)C2)n1 (stereo not given),-2.61%,9.46%,13.5%,3.85%,-5.73%,-2.09%,4.68%,16.3%,5.38%,6.49%,0.402%
Cn1cnc2c1CCN(Cc1nc(COc3ccc(F)cc3)no1)C2,-9.01%,7.89%,3.1%,1.46%,-5.7%,1.44%,7.19%,10.3%,0.493%,-6.17%,-0.821%
Cn1cc(CN2CCCn3cnc(COCC4CC4)c3C2)cn1,-4.51%,8%,-1.37%,1.51%,6.95%,-55.7%,7.69%,-4.29%,4.17%,15%,-7.64%
O=C(c1cncc(N2CCC(O)(CO)CC2)n1)N1CCCC1,-4.63%,5.33%,-3.65%,8.86%,6.72%,0%,16.9%,-11.2%,9.29%,18.5%,-7.99%
N#Cc1ccc(C(=O)NCCCNc2ccc(C(F)(F)F)cn2)cc1,-0.682%,13.2%,3.77%,-0.309%,-7.52%,-0.766%,9.02%,35.5%,7.35%,17.1%,-10.9%
Cc1cnn(CC2CN(CCN3CCCC3=O)CCO2)c1 (stereo not given),-6.18%,5.41%,-4.61%,8.1%,8.7%,0.744%,7.3%,-3.36%,-3.23%,11.1%,-4.96%
Cc1cc(C[C@@H]2CCC[C@H]2NCc2ccccc2C(F)(F)F)on1,-4.94%,1.35%,8.14%,-0.325%,0%,2.55%,6.4%,13.5%,2.15%,9.09%,-10.5%
Cc1nnc2n1CCN(C(=O)COCCOc1ccccc1)C2,-3.64%,-21.5%,10%,1.03%,-1.33%,4.95%,7.89%,3.44%,5.21%,12.7%,-1.76%
